Data as given in PubChem BioAssay (NCI).
About 79,000 compounds went through this panel and 15% of them were active in at least one assay; those are over-represented in the sample as a whole. A number with no mark means an inactive call. Calls of active or inactive are those of the source. Rule as the data show it: active = growth inhibition above about 70%; inactive = the rest.

Key:
[1] = NCI Yeast Anticancer Drug Screen. Data for the rad50 strain (AID 155);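 also: 0% = growth of vehicle-only cultures of the same strain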; conditions: S. cerevisiae rad50 strain growth inhibition, active compounds read high
Summary of the method: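 Cells are treated with compound, grown, and their growth is then scored against vehicle-only cultures of the same repair-deficient yeast strain.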

[2] = NCI Yeast Anticancer Drug Screen. Data for the mec2-1 strain (AID 157); conditions: S. cerevisiae mec2-1 strain, active compounds read high
Summary of the method: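 Each compound was tested on mec2-1 yeast, a strain altered in DNA damage repair or cell cycle control. Growth inhibition is reported relative to vehicle.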

[3] = NCI Yeast Anticancer Drug Screen. Data for the sgs1 mgt1 strain (AID 161);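 also: 0% = growth of cultures given vehicle only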; conditions: S. cerevisiae sgs1 mgt1 strain, active compounds read high
Summary of the method: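 Read-out: growth inhibition vs vehicle controls. Cells: mutant yeast strain deficient in DNA damage repair.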

[4] = NCI Yeast Anticancer Drug Screen. Data for the cln2 rad14 strain (AID 165);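 also: 0% = growth equal to vehicle treated cultures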; conditions: S. cerevisiae cln2 rad14 strain, active compounds read high
Summary of the method: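 Test compounds were added to cln2 rad14 yeast cultures; inhibition of growth was then determined by comparison with vehicle treatment.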

[5] = NCI Yeast Anticancer Drug Screen. Data for the bub3 strain (AID 167); conditions: S. cerevisiae bub3 mutant strain, active compounds read high
Summary of the method: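 Part of a panel of yeast mutants defective in DNA damage repair or cell cycle regulation. Each strain is grown with compound, and inhibition is calculated relative to solvent-treated cultures.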

[6] = NCI Yeast Anticancer Drug Screen. Data for the mlh1 rad18 strain (AID 175); conditions: S. cerevisiae mlh1 rad18 strain growth inhibition, active compounds read high
Summary of the method: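 Inhibition values reflect reduced growth of mutant yeast versus vehicle-treated controls following compound exposure; the mutations affect DNA damage repair.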

[7] = at 5.0 µM (retest, dose inferred, filed as 0.5)
[8] = at 50.0 µM (retest, dose inferred, filed as 5.0)

SMILES | growth inhibition [1, 7] [%] | growth inhibition [1, 8] | growth inhibition ([1]; at 50.0 µM) | growth inhibition [2, 7] [%] | growth inhibition [2, 8] | growth inhibition ([2]; at 50.0 µM) | growth inhibition [3, 7] [%] | growth inhibition [3, 8] | growth inhibition ([3]; at 50.0 µM) | growth inhibition [4, 7] | growth inhibition [4, 8] | growth inhibition ([4]; at 50.0 µM) | growth inhibition [5, 7] | growth inhibition [5, 8] | growth inhibition ([5]; at 50.0 µM) | growth inhibition [6, 7] [%] | growth inhibition [6, 8] | growth inhibition ([6]; at 50.0 µM)
S=C(Nc1ccc(Cl)c(Cl)c1)N1c2ccccc2-n2cccc2C1c1cccnc1 (configuration not stated) | 49 | 99% (active) | 80.8% (active) | 46 | 99% (active) | 84.5% (active) | 59 | 94% (active) | 85% (active) | 91% (active) | 94% (active) | 84.7% (active) | 72% (active) | 89% (active) | 84% (active) | 45 | 100% (active) | 87.8% (active)
CC1CCC(C(C)(C)c2ccc(O)cc2)CC1 (configuration not stated) | 0 | 97% (active) | 97.7% (active) | -1 | 98% (active) | 98.2% (active) | 3 | 98% (active) | 98.8% (active) | -6% | 96% (active) | 97.6% (active) | -4% | 97% (active) | 98.3% (active) | -6 | 98% (active) | 98.3% (active)
OC(c1ccccc1)c1cccc2ccccc12 (configuration not stated) | -1 | 47% | 91.3% (active) | -5 | 14% | 67.3% | 20 | 25% | -1.85% | -8% | 18% | 44.8% | -1% | 30% | 67% | -1 | 25% | 43.1%
CCC(C)COC(=O)c1ccc([N+](=O)[O-])cc1 (configuration not stated) | -4 | 10% | 50% | -4 | 2% | 16.4% | -1 | 7% | 72.8% (active) | -3% | -9% | -2.15% | -6% | -6% | 80.2% (active) | -4 | 5% | 89.3% (active)
